Structures are written as SMILES. Records with an inconclusive call do not appear. The source made the active and inactive calls. The call rests on the fitted dose curve.

The experiment can be described thus: qHTS for Inhibitors of Cell Surface uPA Generation: Wild-type Protective Antigen (WT-PrAg) Counterscreen for Cherry-picked Compounds. Further: 0% is about no effect. To be noted: cells, WT protective antigen toxicity counterscreen; series mostly up to 115 µM; activity (protection): at the top concentration.
For the compound `CSc1ccccc1OCc1cc(C(=O)NCCCn2nc(C)cc2C)no1`, the “activity (protection)” value is -1.8% (inactive).
Under `CCCn1nnc(NC(=S)NC(=O)c2ccccc2OC)n1` stands -0.0432% (inactive).
Under `O=C(COC(=O)c1ccc2ncsc2c1)NCc1cccc(Cl)c1` stands -0.608% (inactive); under `Cc1nn(C)c(C)c1S(=O)(=O)N1CCC(C(=O)NC2CCCCCC2)CC1`, -0.489% (inactive); under `O=C(Nc1c(C(=O)O)oc2ccc(Br)cc12)c1ccccc1`, -2.48% (inactive).
As to `CC(C)c1ccc(C2/C(=C(\O)c3ccc4c(c3)OCCO4)C(=O)C(=O)N2CCN2CCOCC2)cc1` (stereo unspecified), the “activity (protection)” value was -0.545% (inactive).
`Cc1ccc(C(CC(=O)N2CCCC2)c2ccccc2)c(O)c1` (stereo unspecified): the “activity (protection)” value was -0.548% (inactive).
Under `COc1ccc(Cl)cc1NC(=O)CSc1nc(=O)n(CCN(C)C)c2c1CCCC2` stands -2.67% (inactive); under `CN(C)S(=O)(=O)c1cccc(C(=O)OCC(=O)NCc2ccc3c(c2)OCO3)c1`, -0.183% (inactive); under `Cc1nc(N2CCN(c3ccc(Cl)cc3)CC2)[nH]c(=O)c1C`, 0.512% (inactive).
Under `COC(=O)/C(C#N)=C/c1c(N2CCN(c3ccccc3)CC2)nc2c(C)cccn2c1=O` stands -0.794% (inactive); under `Clc1ccc(-c2nc3ccccn3c2CN2CCSCC2)cc1`, -2.3% (inactive).
As for `C[C@H](CO)N1C[C@H](C)[C@@H](CN(C)C(=O)Nc2ccccc2)Oc2c(NS(=O)(=O)c3ccccc3)cccc2C1=O`, the “activity (protection)” value was 1.01% (inactive).
With `COc1ccccc1NS(=O)(=O)c1cc(NC(=O)CCc2nc3ccccc3c(=O)[nH]2)ccc1C`, the “activity (protection)” value is -1.11% (inactive).
Consider `COCCN1C(=O)C(=O)/C(=C(/O)c2ccc(S(=O)(=O)N3CCOCC3)cc2)C1c1cccc([N+](=O)[O-])c1` (stereo unspecified), for which the “activity (protection)” value was -1.23% (inactive).
Under `CC(=O)c1c(C)n(-c2ccccc2Br)c2ccc(O)cc12` stands -2.39% (inactive).

The values above are taken from PubChem BioAssay AID720518 (National Center for Advancing Translational Sciences (NCATS), 2013).
